According to PubChem BioAssay (NCATS):
Records with an inconclusive call do not appear. Where a call stands in place of a potency, no number is given. Calls of active or inactive are those of the source. Calls come from the whole dose curve; as a rule, active = well fitted curve in the direction sought with a large enough effect; inconclusive = small, poorly fitted or top-dose-only effect, or another doubt; inactive = no such curve, though single readings can be large; an effect the other way counts as inactive or inconclusive. Peptide text beside a SMILES is read from it.

System: not listed separately
Test: Cell Viability - LYMP2-022 (AID 987); note: nearly all actives have a fitted effect of over 55% in size; note: potency is the fitted concentration of half-maximal effect
Settings: LYMP2-022 lymphoblastoid cell viability; series mostly up to 92.2 µM
In short: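 Human lymphoblastoid cells, 2500/well, preincubated 5 hr at 37 C, then exposed to compounds over a concentration range for 24 hr at 37 C in complete medium. Viability read as intracellular ATP by CellTiter-Glo luminescence after 30 min at room temperature; AC50 from Hill fits.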
In the case of `CN(C)c1ccc2nc3ccc(=[N+](C)C)cc-3sc2c1`, the Potency is reported as 6.31 µM (active). In the case of `COC(=O)[C@H](Cc1ccccc1)NC(=O)[C@@H](N)CC(=O)O` (H-Asp-Phe-OMe), the Potency is reported as “inactive”. In the case of `c1ccc2[nH]c(-c3cscn3)nc2c1`, the Potency is reported as “inactive”. For `CS(=O)(=O)OCCCCOS(C)(=O)=O`, the Potency was “inactive”. With `Nc1ccc(S(N)(=O)=O)cc1` the Potency was “inactive”. With `NS(=O)(=O)c1cc(C(=O)O)c(NCc2ccco2)cc1Cl` the Potency was “inactive”. With `CCc1nc(N)nc(N)c1-c1ccc(Cl)cc1` the Potency was “inactive”. With `CCCc1cc(=O)[nH]c(=S)[nH]1` the Potency was “inactive”. In the case of `CCCCC(CC)COC(=O)C(C#N)=C(c1ccccc1)c1ccccc1` (centres undefined), the Potency is reported as “inactive”. For `COc1c2occc2cc2ccc(=O)oc12`, the Potency was “inactive”. With `CC(=O)Nc1ccc(O)cc1` the Potency was “inactive”. For `Cc1ccc(C)c(OCCCC(C)(C)C(=O)O)c1`, the Potency was “inactive”.

System: not listed separately
Test: Cell Viability - LYMP2-024 (AID 988); note: nearly all actives have a fitted effect of over 60% in size; note: potency is the fitted concentration of half-maximal effect
Settings: LYMP2-024 lymphoblastoid cell viability; series mostly up to 92.2 µM
In short: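 Human lymphoblastoid cells (2500/well) in complete medium were preincubated 5 hr at 37 C, then exposed to compounds for 24 hr at 37 C. Intracellular ATP was read by CellTiter-Glo luminescence; AC50 from Hill-equation fits of concentration-response data.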
For `CN(C)c1ccc2nc3ccc(=[N+](C)C)cc-3sc2c1`, the Potency was 6.31 µM (active). With `COC(=O)[C@H](Cc1ccccc1)NC(=O)[C@@H](N)CC(=O)O` (H-Asp-Phe-OMe) the Potency was “inactive”. In the case of `c1ccc2[nH]c(-c3cscn3)nc2c1`, the Potency is reported as “inactive”. For `CS(=O)(=O)OCCCCOS(C)(=O)=O`, the Potency was “inactive”. For `Nc1ccc(S(N)(=O)=O)cc1`, the Potency was “inactive”. For `NS(=O)(=O)c1cc(C(=O)O)c(NCc2ccco2)cc1Cl`, the Potency was “inactive”. For `CCCc1cc(=O)[nH]c(=S)[nH]1`, the Potency was “inactive”. For `CCCCC(CC)COC(=O)C(C#N)=C(c1ccccc1)c1ccccc1` (centres undefined), the Potency was “inactive”. With `COc1c2occc2cc2ccc(=O)oc12` the Potency was “inactive”. For `CC(=O)Nc1ccc(O)cc1`, the Potency was “inactive”. In the case of `Cc1ccc(C)c(OCCCC(C)(C)C(=O)O)c1`, the Potency is reported as “inactive”.

System: not listed separately
Test: Cell Viability - LYMP2-026 (AID 989); note: nearly all actives have a fitted effect of over 50% in size; note: potency is the fitted concentration of half-maximal effect
Settings: LYMP2-026 lymphoblastoid cell viability, qHTS; series mostly up to 92.2 µM
In short: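 Human lymphoblastoid cells (2500/well) in complete medium were preincubated 5 hr at 37 C, then exposed to compounds for 24 hr at 37 C. Cellular ATP was read by CellTiter-Glo luminescence; AC50 from Hill-equation fits of concentration-response data.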
In the case of `CN(C)c1ccc2nc3ccc(=[N+](C)C)cc-3sc2c1`, the Potency is reported as 7.94 µM (active). For `COC(=O)[C@H](Cc1ccccc1)NC(=O)[C@@H](N)CC(=O)O` (H-Asp-Phe-OMe), the Potency was “inactive”. In the case of `c1ccc2[nH]c(-c3cscn3)nc2c1`, the Potency is reported as “inactive”. For `CS(=O)(=O)OCCCCOS(C)(=O)=O`, the Potency was “inactive”. With `Nc1ccc(S(N)(=O)=O)cc1` the Potency was “inactive”. For `NS(=O)(=O)c1cc(C(=O)O)c(NCc2ccco2)cc1Cl`, the Potency was “inactive”. For `CCc1nc(N)nc(N)c1-c1ccc(Cl)cc1`, the Potency was “inactive”. For `CCCc1cc(=O)[nH]c(=S)[nH]1`, the Potency was “inactive”. With `CCCCC(CC)COC(=O)C(C#N)=C(c1ccccc1)c1ccccc1` (centres undefined) the Potency was “inactive”. In the case of `COc1c2occc2cc2ccc(=O)oc12`, the Potency is reported as “inactive”. With `CC(=O)Nc1ccc(O)cc1` the Potency was “inactive”. With `Cc1ccc(C)c(OCCCC(C)(C)C(=O)O)c1` the Potency was “inactive”.

Target: Alpha-galactosidase A (Homo sapiens) (UniProt P06280)
Sequence (P06280 whole entry, looked up): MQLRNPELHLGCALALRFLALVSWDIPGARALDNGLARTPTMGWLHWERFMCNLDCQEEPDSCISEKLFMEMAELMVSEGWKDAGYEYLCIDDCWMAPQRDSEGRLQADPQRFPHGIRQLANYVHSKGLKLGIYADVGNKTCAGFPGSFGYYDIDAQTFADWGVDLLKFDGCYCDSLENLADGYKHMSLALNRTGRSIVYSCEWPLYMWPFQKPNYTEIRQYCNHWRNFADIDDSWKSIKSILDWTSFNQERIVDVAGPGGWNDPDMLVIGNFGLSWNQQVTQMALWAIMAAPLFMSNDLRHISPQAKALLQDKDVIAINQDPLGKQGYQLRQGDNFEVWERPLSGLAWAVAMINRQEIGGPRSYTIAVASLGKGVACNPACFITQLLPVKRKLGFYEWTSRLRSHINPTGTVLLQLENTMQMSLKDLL
Test: Counterscreen for Glucocerebrosidase Inhibitors: qHTS Assay for Human alpha-Galactosidase at pH 4.5 (AID 992)
Settings: purified enzyme, fluorogenic substrate; series mostly up to 76.9 µM
In short: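 Concentration-response curves (0.7 nM to 77 uM final) were modeled with the Hill equation to give AC50. Reactions: 2 nM enzyme, 80 uM fluorogenic alpha-galactoside, pH 4.5 citric acid buffer, 20 min, room temperature.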
For `O=Nc1c(-c2c(O)[nH]c3cc(Br)ccc23)[nH]c2ccccc12`, the outcome was “inactive”. For `Cc1c(OCC(F)(F)F)ccnc1CS(=O)c1nc2ccccc2[nH]1` (centres undefined), the outcome was “inactive”. For `O=c1ccc2ccc(O)c(O)c2o1`, the outcome was “inactive”. For `O=C1NC(=O)C(c2ccccc2[N+](=O)[O-])=C1Nc1ccc(O)c(Cl)c1`, the outcome was “inactive”. In the case of `NNc1nncc2ccccc12`, the outcome is reported as “inactive”. In the case of `O=C(O)c1cccnc1Nc1cccc(C(F)(F)F)c1`, the outcome is reported as “inactive”. With `CCN(CC)C(=S)SSC(=S)N(CC)CC` the outcome was “inactive”. In the case of `COc1ccc2cc([C@H](C)C(=O)O)ccc2c1`, the outcome is reported as “inactive”. For `CNC[C@H](O)c1ccc(O)c(O)c1`, the outcome was “inactive”. In the case of `O=c1c(O)c(-c2ccc(O)cc2O)oc2cc(O)cc(O)c12`, the outcome is reported as “inactive”. For `COc1ccccc1N1CCN(CCN(C(=O)C2CCCCC2)c2ccccn2)CC1`, the outcome was “inactive”. In the case of `Oc1ccc(-c2nc(-c3ccc(F)cc3)c(-c3ccncc3)[nH]2)cc1`, the outcome is reported as “inactive”. In the case of `CC(C)c1ccc2c(c1)c(SC(C)(C)C)c(CC(C)(C)C(=O)O)n2Cc1ccc(Cl)cc1`, the outcome is reported as “inactive”. In the case of `NC(=NCc1ccccc1)NC(=O)c1nc(Cl)c(N)nc1N`, the outcome is reported as “inactive”. With `NCCCCNCCCN` the outcome was “inactive”. For `O=c1cc(N2CCOCC2)oc2c(-c3ccccc3)cccc12`, the outcome was “inactive”.

System: not listed separately
Test: Cell Viability - LYMP1-002 - Assay at 24 hr (AID 993); note: potency is the fitted concentration of half-maximal effect
Settings: LYMP1-002 lymphoblastoid cells viability; series mostly up to 92.2 µM
In short: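 Human lymphoblastoid LYMP1-002 cells, 2500/well in complete medium, were treated with compounds for 24 h at 37 C; intracellular ATP was read by CellTiter-Glo luminescence. AC50 values came from Hill-equation fits of qHTS concentration-response data.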
With `CN(C)c1ccc2nc3ccc(=[N+](C)C)cc-3sc2c1` the Potency was 10 µM (active). For `COC(=O)[C@H](Cc1ccccc1)NC(=O)[C@@H](N)CC(=O)O` (H-Asp-Phe-OMe), the Potency was “inactive”. With `c1ccc2[nH]c(-c3cscn3)nc2c1` the Potency was “inactive”. With `CS(=O)(=O)OCCCCOS(C)(=O)=O` the Potency was “inactive”. For `Nc1ccc(S(N)(=O)=O)cc1`, the Potency was “inactive”. For `NS(=O)(=O)c1cc(C(=O)O)c(NCc2ccco2)cc1Cl`, the Potency was “inactive”. With `CCc1nc(N)nc(N)c1-c1ccc(Cl)cc1` the Potency was “inactive”. With `CCCc1cc(=O)[nH]c(=S)[nH]1` the Potency was “inactive”. For `CCCCC(CC)COC(=O)C(C#N)=C(c1ccccc1)c1ccccc1` (centres undefined), the Potency was “inactive”. For `COc1c2occc2cc2ccc(=O)oc12`, the Potency was “inactive”. In the case of `CC(=O)Nc1ccc(O)cc1`, the Potency is reported as “inactive”. With `Cc1ccc(C)c(OCCCC(C)(C)C(=O)O)c1` the Potency was “inactive”.

System: not listed separately
Test: Cell Viability - LYMP1-002 - Assay at 40 hr (AID 994); note: nearly all actives have a fitted effect of over 60% in size; note: potency is the fitted concentration of half-maximal effect
Settings: LYMP1-002 lymphoblastoid cell viability; series mostly up to 92.2 µM
In short: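 Human lymphoblastoid cells, 2500/well in complete medium, were preincubated 5 hr at 37 C, then exposed to compounds for 40 hr at 37 C. Intracellular ATP was read by CellTiter-Glo luminescence after 30 min at room temperature; AC50 from Hill-equation fits.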
With `CN(C)c1ccc2nc3ccc(=[N+](C)C)cc-3sc2c1` the Potency was 7.94 µM (active). With `COC(=O)[C@H](Cc1ccccc1)NC(=O)[C@@H](N)CC(=O)O` (H-Asp-Phe-OMe) the Potency was “inactive”. In the case of `c1ccc2[nH]c(-c3cscn3)nc2c1`, the Potency is reported as “inactive”. For `CS(=O)(=O)OCCCCOS(C)(=O)=O`, the Potency was “inactive”. In the case of `Nc1ccc(S(N)(=O)=O)cc1`, the Potency is reported as “inactive”. For `NS(=O)(=O)c1cc(C(=O)O)c(NCc2ccco2)cc1Cl`, the Potency was “inactive”. In the case of `CCCc1cc(=O)[nH]c(=S)[nH]1`, the Potency is reported as “inactive”. In the case of `CCCCC(CC)COC(=O)C(C#N)=C(c1ccccc1)c1ccccc1` (centres undefined), the Potency is reported as “inactive”. For `COc1c2occc2cc2ccc(=O)oc12`, the Potency was “inactive”. For `CC(=O)Nc1ccc(O)cc1`, the Potency was “inactive”. For `Cc1ccc(C)c(OCCCC(C)(C)C(=O)O)c1`, the Potency was “inactive”.
